This is a sample that favours compounds with a hit; in the whole collection about 19% have one here.
S-ASM inh – Inhibitors of Secretory Acid Sphingomyelinase (S-ASM): qHTS; Sphingomyelin phosphodiesterase (Homo sapiens), P17405; placental ASM, HMU-PC fluorogenic substrate, 60 min; Potency, µM (highest dose often 57.5 µM), for inactives: top-dose activity change, negative = inhibition, usual class: inhibitors; 340,000 compounds, 0.006% hits; note: potency is the fitted concentration of half-maximal effect
Target sequence (P17405 47-631 limits assumed): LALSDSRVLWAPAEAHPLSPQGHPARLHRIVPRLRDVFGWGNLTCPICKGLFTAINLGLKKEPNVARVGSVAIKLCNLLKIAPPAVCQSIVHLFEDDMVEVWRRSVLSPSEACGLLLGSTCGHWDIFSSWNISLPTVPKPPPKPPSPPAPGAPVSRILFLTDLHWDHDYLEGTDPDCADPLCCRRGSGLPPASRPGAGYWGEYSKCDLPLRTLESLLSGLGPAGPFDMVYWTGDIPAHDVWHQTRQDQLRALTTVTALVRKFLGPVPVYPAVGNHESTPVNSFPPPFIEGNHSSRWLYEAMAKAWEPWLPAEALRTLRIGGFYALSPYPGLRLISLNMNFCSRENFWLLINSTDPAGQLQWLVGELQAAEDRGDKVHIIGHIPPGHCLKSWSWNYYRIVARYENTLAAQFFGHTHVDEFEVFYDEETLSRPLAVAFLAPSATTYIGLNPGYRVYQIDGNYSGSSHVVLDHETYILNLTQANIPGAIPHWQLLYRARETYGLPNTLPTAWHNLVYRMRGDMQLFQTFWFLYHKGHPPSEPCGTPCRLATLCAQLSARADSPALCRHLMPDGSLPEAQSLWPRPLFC
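Human placenta-derived ASM preincubated with compound 10 min at room temperature, then reacted with 9 uM (final) fluorogenic HMU-PC substrate for 60 min at 37 C. Stop solution raises pH to 10; fluorescence read at Ex 386/Em 447 nm.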
TDP1 cell CPT – qHTS for Inhibitors of human tyrosyl-DNA phosphodiesterase 1 (TDP1): qHTS in cells in presence of CPT. chicken DT40 Tdp1-/-;hTDP1 cells + 20 nM CPT, ATP luminescence, 48 h. Potency, µM (highest dose often 46.2 µM), for inactives: at the highest dose activity change, negative = growth inhibition, usual class: inhibitors. 420,000 compounds, 12% hits. AID 686979, 2013; note: potency is the fitted concentration of half-maximal effect; % is set by controls: 0 for no effect and ±100 for the full control effect; nearly all actives have a fitted effect of over 55% in size
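Chicken DT40 Tdp1-/- cells complemented with human TDP1, 400 cells/well, exposed to compounds plus 20 nM camptothecin for at least 48 h at 37 C; viability read as ATP content by CellTiter-Glo luminescence.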
IL-1B inflam inh – qHTS for Inhibitors of Inflammasome Signaling: IL-1-beta AlphaLISA Primary Screen | THP-1 LPS/ATP IL-1B secretion, AlphaLISA, 16 h; stronger effect = lower value | activity change, % at 57.5 µM | 360,000 compounds, 4.7% hits; in the data active = activity change below about -50%; inconclusive = mostly about -30% to -49%; note: % is set by controls: 0 for no effect and ±100 for the full control effect
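THP-1 cells pretreated 1 hr with compounds (up to 57.5 uM final), then stimulated with LPS (250 ng/mL final) plus ATP (1.25 mM final); secreted IL-1B measured by AlphaLISA after 16 hr, decreased signal indicating inhibition.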
HepG2 viability – qHTS for Inhibitors of TGF-b: Cytotox Counterscreen | 410,000 compounds, 0.76% hits | HepG2 CAGA-GFP viability, ATP luminescence, 18 h | Potency, µM (doses to about 46.1 µM), for inactives: top-dose activity change, negative = cytotoxicity, hits mostly cytotoxic; note: potency is the fitted concentration of half-maximal effect
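HepG2 CAGA-GFP cells (1000/well, DMEM with 1% FBS) received compound, then TGF-beta at 500 pg/mL final, and were incubated 18 hours at 37 degrees C. Viability was read by CellTiter-Glo luminescence. Media-only wells were set as complete cell-killing and DMSO as no toxicity.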
DT40 TDP1 no CPT – qHTS for Inhibitors of human tyrosyl-DNA phosphodiesterase 1 (TDP1): qHTS in cells in absence of CPT; DT40 Tdp1-/- hTDP1 cells, no CPT, ATP luminescence, 48 h; Potency, µM (highest dose often 46.2 µM), for the others: top-dose activity change, negative = growth inhibition, usual class: inhibitors; 420,000 compounds, 15% hits; AID 686978, 2013; note: potency is the fitted concentration of half-maximal effect; % is set by controls: 0 for no effect and ±100 for the full control effect; nearly all actives have a fitted effect of over 55% in size
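No-CPT arm: Tdp1-/-;hTDP1 DT40 cells (400/well) plus compounds, incubated ≥48 hr at 37 °C. Readout CellTiter-Glo luminescence.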
TGFb SMAD3 inh – qHTS for Inhibitors of TGF-b | AID 588855, 2011 | Potency, µM (titrated, usually from 46.1 µM), for the others: at the top dose activity, negative = inhibition, most hits filed as inhibitors | HepG2 CAGA-GFP TGF-b/SMAD3 reporter, GFP fluorescence, 18 h; TGF-beta stimulated, 500 pg/mL final | 410,000 compounds, 1.2% hits; note: potency is the fitted concentration of half-maximal effect; % is set by controls: 0 for no effect and ±100 for the full control effect; nearly all actives have a fitted effect of over 65% in size
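Read-out: total well GFP (ex488/em500-530) summed from mean per-cell fluorescence. Cells: HEPG2 CAGA-GFP, 1% FBS DMEM, 18 h at 37 degrees C with 500 pg/mL final TGF-beta. Unstimulated wells served as the full-inhibition control; stimulated DMSO wells = 0%.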
An asterisk follows results filed as active; ? = inconclusive; nt = not tested or not shown. Unless noted, calls come from the whole dose curve; as a rule, active = well fitted curve in the direction sought with a large enough effect; inconclusive = small, poorly fitted or top-dose-only effect, or another doubt; inactive = no such curve, though single readings can be large; an effect the other way counts as inactive or inconclusive.

SMILES | S-ASM inh | TDP1 cell CPT | IL-1B inflam inh | HepG2 viability | DT40 TDP1 no CPT | TGFb SMAD3 inh
Cc1cc(NC(=O)CSc2nncn2N)no1 | 8% | 2% | 0 | -3% | -3% | -1%
CC(C(=O)O)n1nc(-c2ccccc2)c2ccccc21 (configuration not stated) | 1% | -1% | 13 | -3% | 3% | -9%
CSc1ccccc1OCc1cc(C(=O)NCCCn2nc(C)cc2C)no1 | 3% | 16µM* | -13 | -39% | 21µM* | -5%
O=C(Nc1ccc(Oc2cccc(C(F)(F)F)c2)nc1)c1ccco1 | 0% | -16% | -13 | -22% | 12µM* | -3%
CCCCCCCCNC(=O)c1cccnc1SCC(=O)Nc1ccccc1OC | -5% | ? | 15 | -24% | 21µM* | -9%
Cc1c(NC(=O)c2cc(-c3ccccc3O)on2)c(=O)n(-c2ccccc2)n1C | -1% | -6% | 13 | 28% | 10% | 2%
CCOc1cccc(/C=N/NC(=O)c2cc(-c3cccn3C)n[nH]2)c1O | -2% | 5.8µM* | 118 | -25% | 9.2µM* | -1%
CCOC(=O)CNC(=S)N(Cc1ccccc1)Cc1ccccc1F | -6% | 3% | -56* | -27% | ? | -21%
COC(=O)[C@H](Cc1ccccc1)NC(=O)/C=C/[C@H]1O[C@@H](n2cc(C)c(=O)[nH]c2=O)C[C@@H]1O | nt | 0% | 17 | -6% | -4% | -13%
COc1cccc2c1C(=N)c1c(O)c3c(c(O)c1C2=O)CC(O)(C(C)=O)CC3OC1CC(N)C(O)C(C)O1 (configuration not stated) | -19% | 0.16µM* | -102* | -57% | 0.18µM* | 7.1µM*
O=C(Nc1nc2ccccc2s1)c1ccc([N+](=O)[O-])o1 | -2% | 15µM* | -68* | -30% | 8.2µM* | ?
CCCCNc1nc2c(S(=O)(=O)c3ccc(C)cc3)nnn2c2ccsc12 | nt | -5% | nt | 5% | -1% | 28%
CC(C)c1ccccc1OCC(=O)Nc1ccccc1C(=O)N1CCOCC1 | -1% | 16µM* | -11 | 9% | 16µM* | 13%
CCC(C(=O)NC1CCCCC1)n1c(SCc2cccc(F)c2)nc2ccncc21 (configuration not stated) | 0% | ? | -7 | -26% | ? | ?
O=C(Nc1ccncc1)C1CCN(S(=O)(=O)c2ccccc2C(F)(F)F)CC1 | 0% | 15µM* | 22 | 14% | 26µM* | -3%
O=C(Nc1cccc2c(=O)cc(-c3nn[nH]n3)oc12)c1ccc(OCCCCc2ccccc2)cc1 | nt | 9% | nt | nt | -14% | nt
CCCc1cc(=O)oc2cc(C)c3c(C(C)(C)C)coc3c12 | nt | ? | nt | -8% | ? | -4%
COc1ccccc1-n1ccnc1SCC(=O)NCc1ccco1 | 6% | ? | -1 | 1% | ? | 6%
Fc1ccc(N2C(=S)SC(=Nc3ccccc3)C2=Nc2ccccc2)cc1 | -12% | ? | 0 | -11% | ? | 3%
COc1ccc(C2=Nn3c(nnc3-c3ccccc3Cl)SC2)cc1OCC1CC1 | -18% | nt | nt | -18% | nt | 10µM*
CC(=C/c1ccccc1)/C=N/NC(=O)c1cccs1 | 3% | -13% | nt | -22% | 5.2µM* | -17%
COc1ccc(OC)c(/C=N/NC(=O)CCN2CCN(C(c3ccccc3)c3ccccc3)CC2)c1 | 84% | ? | -4 | 7% | 16µM* | -1%
Cc1cc(C)c(Cn2c(C)c(CNCCCc3ccccc3)c(C(=O)O)c2C)c(C)c1 | nt | ? | nt | -3% | 23µM* | 21%
CCOC(=O)c1cc(S(=O)(=O)Nc2cccc(OC)c2)cn1C | 4% | 21µM* | 10 | 0% | ? | -22%
CC(C)NC(=O)NC(=O)COC(=O)c1c2c(nc3ccccc13)CCC2 | -4% | 9.2µM* | ? | -12% | 13µM* | -17%
SMILES | S-ASM inh | TDP1 cell CPT | IL-1B inflam inh | HepG2 viability | DT40 TDP1 no CPT | TGFb SMAD3 inh
C=CCNC(=S)NNC(=O)c1ccc(OCCCC)cc1 | 0% | -13% | 8 | -5% | -25% | -3%
O=C(Nc1cccc(F)c1)N1CC[C@@]2(CCCN(C(=O)c3cc(C(F)(F)F)cc(C(F)(F)F)c3)C2)C1 | nt | 8% | nt | nt | -16% | nt
COc1ccccc1-c1csc(C(O)c2ccc(F)cc2)n1 (configuration not stated) | nt | ? | -15 | -36% | ? | 4%
Cc1oc(-c2ccccc2F)nc1CSCC(=O)N1CCN(c2ccccc2)CC1 | nt | 21µM* | nt | -50% | 9.2µM* | ?
CCN(CC)CCOC(=O)c1cc(Cl)c(N)cc1OC | -6% | 2% | 6 | -4% | 0% | 3%
Cc1cccc(C(=O)O[C@@H]2[C@H](Cc3ccccc3)NS(=O)(=O)[C@H]3C[C@@H]4C=C[C@]23O4)c1 | -6% | ? | -16 | -9% | 23µM* | ?
CCOc1ccc(-c2cc(C(=O)N3CCN(c4ccc(C)cc4)C(C)C3)c3ccccc3n2)cc1 (configuration not stated) | nt | 21µM* | nt | -17% | 23µM* | ?
CN1OC[C@@H]2CN(C(=S)NCCc3ccccc3)[C@H](c3ccc(N4CCCCC4)cc3)C[C@@H]21 | nt | 16µM* | 1 | 3% | ? | ?
Cc1cccc(-c2nc(CNC(=O)c3ccco3)cs2)c1 | 2% | ? | -24 | -22% | 0% | 18%
Cn1c(=O)c2[nH]c(CNCc3ccccc3Cl)nc2n(C)c1=O | 36% | 3.7µM* | -1 | -13% | 3.3µM* | 2%
S=C1NC[C@H](CC2CCCCC2)N1CC1CCCCC1 | -5% | 21µM* | 0 | -22% | 23µM* | ?
COc1ccc(-c2c(C)nn3c(C(F)(F)F)cc(-c4ccccc4)nc23)cc1 | nt | ? | nt | 5% | ? | 5%
CCCc1cc(N2CCN(c3ccccc3)CC2)n2cnnc2n1 | nt | ? | nt | -30% | -77% | ?
COc1ccc(C2CC(=O)c3c([nH]c(C(=O)OCCOc4ccccc4)c3C)C2)cc1OC (configuration not stated) | nt | ? | nt | -8% | ? | ?
CN(Cc1nc(-c2cnccn2)no1)Cc1n[nH]c2c1CCCC2 | 4% | 9% | 31 | -5% | ? | 1%
CN(C)/C=C1\C(=O)ON=C1c1ccccc1 | 2% | 16% | 0 | 1% | -9% | -5%
O=C(Nc1ccncc1)C1CCN(S(=O)(=O)c2cccs2)CC1 | 1% | -3% | 20 | -21% | ? | -16%
Cc1cc(N2CCC(C)CC2)nc(-n2nc(C)cc2C)n1 | 1% | 2.6µM* | 1 | -5% | 2.6µM* | -2%
